rRNA inh HTS: selective bacterial rRNA inhibition in E. coli; E. coli WT GFP vs humanized-ribosome RFP mutants, fluorescence, 24 h; hits give low values; DMSO median 0, no signal -100; 350,000 tested, 1.6% active; AID 720706; GFP signal change (wild-type ribosome), % (concentration not given with the values);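 active means significant combined selectivity score with lowered wild-type GFP, culture density cut under 30%, mutant RFP and density less affected; inactive means any of these conditions unmet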
DENV2 CPE: DENV2-induced cell death inhibition; DENV2-infected cells, cytopathic effect rescue, plate reader; CPE inhibition, % at 9.99 µM; 350,000 tested, 1.7% active; in the data active means CPE inhibition above about 20%, passing the limit was not always enough; tested in BHK-21 cells
ERAP1 inh: blocks human ERAP1 aminopeptidase activity; 340,000 tested, 0.15% active; recombinant ERAP1, Leu-AMC fluorescence, 60 min; Q9NZ08; inhibition, % at 10.7 µM;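 active means mean replicate inhibition of at least 30%, or all replicates individually reaching that 30% level; inactive means mean below 30% and not every replicate reaching it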
PGC1a acetyl inh: modulators of PGC1a acetylation; AID 651687; U2OS PGC1a acetylation, AlphaScreen anti-acetyl-lysine; with virally co-expressed GCN5 acetyltransferase; inhibition, % at 15.6 µM; 350,000 tested, 0.17% active;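 active means every replicate shows inhibition of at least 40%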
CaV13 ICDI inh: Primary screen for inhibitors of IQ motif and Ca2+-dependent inactivation inhibitor domain binding in CACNA1D, Förster resonance energy transfer in living cells, …. HEK cells, CFP/YFP FRET ICDI-IQ, plate reader, 10 min; percent FRET-ratio fall versus neutral wells. inhibition, % at 12.3 µM. 340,000 tested, 0.098% active. AID 743397;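 active means mean replicate inhibition of at least 30% and at least 1% of replicates passing that level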
GSIS activator: GLuc luminescence reporter in INS-1E cells, primary screen for activators of glucose-dependent secretion of insulin; INS-1E GLuc reporter insulin secretion, 2-3 h; activation, % at 16.6 µM; 370,000 tested, 0.61% active; AID 743287;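 active means lowest replicate activation of at least 40%, so every replicate reaches that level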
Hits are given with their value; – = inactive; ? = inconclusive; · = no result given. Sampled rows, rich in hits. Any-hit rate of the full collection: about 3.2%.

SMILES	rRNA inh HTS	DENV2 CPE	ERAP1 inh	PGC1a acetyl inh	CaV13 ICDI inh	GSIS activator
COc1ccc(N2C(=O)C3C4C=CC(c5ccccc5)(C3C2=O)C2C(=O)N(c3ccc(OC)cc3)C(=O)C42)cc1 (stereo not given)	–	·	–	–	–	–
O=C(CC1c2ccccc2Oc2ccccc21)Nc1ccccc1C(F)(F)F	·	·	·	·	–	101.8
CCOC(=O)C1CCN(c2ncnc3c(C)csc23)CC1	-25.4	–	–	·	–	–
COc1ccccc1C1CC(c2ccc(Br)cc2)=NN1C(=O)c1cccnc1 (stereo not given)	·	·	·	·	–	–
CCc1ccc(NC(=O)COC(=O)CCCC2=NS(=O)(=O)c3ccccc3N2)cc1	-17	–	–	–	–	–
COc1cccc(-c2ccc3c(c2)N(Cc2cccc(F)c2)C(=O)C(C)S3)c1 (stereo not given)	–	–	–	–	–	42
CCCCSCCCNC(=S)Nc1ccccc1C	–	–	–	–	–	–
COCC#Cc1ccc([C@@H]2[C@H]3CN(Cc4ccccc4F)CCCCN3[C@H]2CO)cc1	–	47	–	–	·	–
Cc1ccc(-c2ccc([C@@H]3[C@H](CO)N4CCCCN(Cc5ccccn5)C[C@@H]34)cc2)cc1	–	·	·	–	·	–
COc1cc(C2C3=C(CC(C)(C)CC3=O)N(C)C3=C2C(=O)CC(C)(C)C3)cc(Br)c1O	–	–	–	–	35.5	–
CN(C)S(=O)(=O)c1cccc(-n2sc3ccccc3c2=O)c1	–	–	–	–	–	65
Cc1[nH]c2ccccc2c1/C=N/NC(=O)CCC(=O)Nc1ccccc1	–	–	–	–	–	–
COc1ccc(NC(=O)c2ccc3[nH]c(C)c(C)c3c2)c(OC)c1	-15	–	–	–	–	–
COc1ccc(C(=O)Nc2ccc(S(=O)(=O)Nc3nccc(C)n3)cc2)cc1	–	–	–	–	–	–
Cc1ccc(S(=O)(=O)NC(CC(=O)N2CCOCC2)c2ccco2)cc1 (stereo not given)	·	·	·	–	–	–
Cc1ccc(S(=O)(=O)N(C)C[C@H]2Oc3ccc(NS(=O)(=O)c4ccccc4)cc3C(=O)N([C@H](C)CO)C[C@H]2C)cc1	–	–	–	–	·	–
O=C(/C=C/c1ccc(F)cc1)NC(=S)N1CCN(Cc2ccccc2)CC1	-33.8	–	–	·	–	–
CN1C(=O)c2cc(NC(=O)NCc3ccccc3)ccc2OC[C@@H]2O[C@@H](CC(=O)O)CC[C@@H]21	–	?	–	–	·	–
Cc1ccc2c(c1)N(Cc1cccc(F)c1)C(=O)C(C)O2 (stereo not given)	–	–	–	·	–	–
CN1CCN(C(=O)CCN2C(=O)S/C(=C/c3ccc(Cl)cc3)C2=O)CC1	–	–	–	·	–	–
CCOc1ccc2nc(NCCNC(=O)Nc3cccc(C)c3)c(C#N)cc2c1	·	·	·	–	–	320.0
COc1ccc(-c2ccc3c(c2)[C@@H]2[C@@H](CCN2C(=O)c2ccc4c(c2)OCO4)[C@@H](CO)N3)cc1	–	74	·	–	·	–
C[C@@H]1CN([C@H](C)CO)C(=O)c2cc(NS(=O)(=O)c3cccs3)ccc2O[C@@H](C)CCCCO[C@@H]1CN(C)S(=O)(=O)c1cn(C)cn1	–	–	–	–	·	–
CN(C)c1ccc2c(c1)[C@@H]1C[C@H](CC(=O)NCc3ccccc3F)O[C@H](CO)[C@@H]1O2	–	·	·	·	·	–
Cc1cc(NC(=O)CSCC(=O)N(c2ccc(F)cc2)C(C(=O)NC2CCCCC2)c2ccc(O)c(O)c2)no1 (stereo not given)	·	·	·	·	–	–
SMILES	rRNA inh HTS	DENV2 CPE	ERAP1 inh	PGC1a acetyl inh	CaV13 ICDI inh	GSIS activator
COc1ccc(NC(=O)Nc2ccc3c(c2)CC(=O)N([C@@H](C)CO)C[C@@H](C)[C@@H](CN(C)Cc2ccc(C(=O)O)cc2)O3)cc1	–	–	–	–	·	–
COc1ccc(OC)c(C2=Nn3c(nnc3-c3ccncc3)SC2)c1	–	–	–	–	–	41
Cc1[nH]c2ccccc2c1/C=N/NC(=O)c1ccccc1	–	–	–	·	–	–
CN1C(=O)c2cc(NC(=O)c3ccccc3F)ccc2OC[C@H]2O[C@H](CC(=O)NCc3ccc4c(c3)OCO4)CC[C@H]21	–	–	–	–	·	–
O=C(Cc1ccccc1)N1CC(=O)N2[C@H](CO)[C@@H](c3ccc(C#Cc4ccccc4)cc3)[C@H]2C1	–	–	–	–	·	–
COC(=O)c1cc(S(=O)(=O)N(C)C2CCCCC2)oc1C	-27	–	–	–	–	–
Brc1ccc(Nc2nc(-c3cccnc3)cs2)cc1	-24	–	–	–	–	–
CN(C)CC(=O)N[C@H]1C[C@@H]2O[C@H](CO)CC[C@@H]2O[C@@H]1CCc1ccc(C#Cc2ccccc2)cc1	·	–	–	–	·	·
COc1ccc(/C(C)=N/NC(=O)Cn2nc([N+](=O)[O-])cc2C)cc1	–	–	–	·	–	51
Cc1noc(C)c1NC(=O)Nc1ccc2c(c1)C(=O)N([C@H](C)CO)C[C@H](C)[C@@H](CN(C)S(=O)(=O)c1ccc(F)cc1)O2	–	–	–	–	–	–
O=C1c2ccccc2CCc2ccccc21	–	–	–	–	–	–
O=C(CN(Cc1ccccc1)S(=O)(=O)c1ccccc1)N/N=C/c1ccccc1[N+](=O)[O-]	-19	–	–	–	–	–
Cc1cc(C)cc(C(=O)Nc2ccc(N3CCCC3)cc2)c1	-30	–	–	·	–	–
S=C(NCCCc1cnc[nH]1)NCCCN(Cc1ccccc1)c1ccc(Br)cn1	–	–	·	·	–	–

From PubChem
